Laboratory results from ChEMBL document CHEMBL3988442, “University of Dundee, Small-Polar-MMV Screening Library” (2021).
Among all 68,000 compounds or so, about 25 (0.04%) showed an effect of 50% or more. This excerpt belongs to a sample that is enriched for strong results.

What follows are compounds tested against T1, Methionyl-tRNA synthetase, putative (Leishmania donovani (strain BPK282A1)) (UniProt E9BF75) (assay: Leishmania donovani Methionine tRNA synthetase (LdMetRS):v6. Primary screen assay).
T1 sequence (whole entry): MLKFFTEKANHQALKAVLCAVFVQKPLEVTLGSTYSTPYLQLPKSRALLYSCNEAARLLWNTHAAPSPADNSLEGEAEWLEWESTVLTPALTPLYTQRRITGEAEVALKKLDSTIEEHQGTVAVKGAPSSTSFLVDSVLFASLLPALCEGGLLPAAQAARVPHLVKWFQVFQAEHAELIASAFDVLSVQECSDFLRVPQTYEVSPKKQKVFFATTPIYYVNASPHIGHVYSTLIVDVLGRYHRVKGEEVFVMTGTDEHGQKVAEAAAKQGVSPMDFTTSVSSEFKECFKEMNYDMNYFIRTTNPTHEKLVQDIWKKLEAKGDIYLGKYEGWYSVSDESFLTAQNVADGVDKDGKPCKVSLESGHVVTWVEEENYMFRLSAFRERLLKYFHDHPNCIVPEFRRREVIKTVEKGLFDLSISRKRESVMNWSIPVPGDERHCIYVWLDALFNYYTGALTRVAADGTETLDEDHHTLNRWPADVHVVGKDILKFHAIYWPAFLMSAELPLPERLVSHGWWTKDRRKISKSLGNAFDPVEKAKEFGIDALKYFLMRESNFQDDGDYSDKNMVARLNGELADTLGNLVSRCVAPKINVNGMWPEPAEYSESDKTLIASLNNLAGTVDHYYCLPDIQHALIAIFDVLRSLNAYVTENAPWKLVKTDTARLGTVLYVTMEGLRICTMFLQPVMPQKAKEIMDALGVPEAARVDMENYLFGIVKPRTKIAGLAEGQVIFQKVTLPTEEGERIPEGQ
Type: functional
Parameters: conc 80 nM, time 150 minutes

| SMILES | inhibition |
| --- | --- |
| O=C(Cn1ccc(=O)cc1)N1C[C@H]2CC[C@@H]1CN(c1ncccn1)C2 | 15.1% |
| CC1=N[C@@]2(CC[C@@H]3CN(CC4CC4)C[C@@H]32)C(=O)N1CC(C)C | 14.9% |
| O=C(N1CCC(O)(C(F)(F)F)C1)C1(c2ccc(Cl)cc2)CC1 (stereo not given) | 8.1% |
| O=C1[C@H]2CC[C@H](CN(C3CCOCC3)C2)N1Cc1cscn1 | 8.93% |
| c1ccc(N(CCn2cncn2)CC2CC2)cc1 | 11% |
| Cc1ccc(CN2CCC[C@]3(C(=O)O)CN(c4ncccn4)C[C@@H]3C2)o1 | 14.6% |
| CC1COc2ccccc2N1C(=O)CCc1cscn1 (stereo not given) | 59% |
| O=C(NC1CC1)[C@@H]1CCO[C@@H]2CCN(CC3CCC3)C[C@H]21 | 16.2% |
| CCN1C(=O)[C@]2(CC[C@@H]3CN(S(=O)(=O)CC(C)C)C[C@@H]32)N=C1C | 16.2% |
| O=S1(=O)C[C@@H]2[C@H](C1)N(Cc1cc(F)cc(F)c1)CCN2CCO | 1.27% |
| N#Cc1cccc(CN2C[C@H](NC(=O)C3CC3)[C@H]3OCCC[C@H]32)c1 | 10.6% |
| CCn1nc(C)c(CNCCn2cc(C)cn2)c1C | -6.21% |
| CCC(C)NC(=O)c1ccc(-c2ccco2)[nH]c1=O (stereo not given) | 86.2% |
| O=C(NCc1ccco1)[C@@]12CCO[C@@H]1CCN(Cc1ccccn1)C2 | 16.3% |
| Cc1noc([C@@H]2C[C@H]3OCC[C@H]3N(Cc3sccc3C)C2)n1 | 10.5% |
| CCc1[nH]c2c(CNc3cncc(C(=O)N(C)C)n3)cc(F)cc2c1C | 28.6% |
| CC(C)CC(=O)N1CC[C@@H]2[C@H](CC1)N(Cc1cccnc1)CCS2(=O)=O | 15.2% |
| CNc1cc(-c2cccc(CN)c2)c2cc[nH]c2n1 | 53% |
| CC(C)=CCN1C[C@@H]2CN(C(=O)c3cnccc3C)C[C@]2(C(=O)O)C1 | 8.52% |
| CC(C)CN1Cc2nc(N3CCC(O)CC3)ncc2C1=O | 7.08% |
| Cc1ccc(C(=O)N2C[C@@H](N3CCN(C)CC3)[C@H]3OCCC[C@H]32)cn1 | 14.1% |
| C1CC(CN2C[C@H]3CC[C@@H]2CN(Cc2nnc(C4CC4)o2)C3)C1 | 9.96% |
| O=C(N1CCOCC1CO)C1(c2cccs2)CCCC1 (stereo not given) | 8.7% |
| CNC(=O)[C@H]1C[C@@H]2CN(Cc3ccccc3)C[C@H]1O2 | 15.9% |
| O=C(CCNC(=O)c1ccccc1F)NCCNc1cccnc1 | 120% |
| Cc1cnn(CCNCc2ccccc2F)c1 | 13% |
| COc1cccc(-c2noc3c2CN(c2ncnc4c2CCC4)CC3)c1 | 52.3% |

| SMILES | inhibition |
| --- | --- |
| Cc1oc(C(C)C)cc1C(=O)N1C[C@H]2CC[C@@H]1CN(c1ncccn1)C2 | 7.9% |
| COC(=O)CCNC(=O)c1cccc(C(=O)N(C)c2ccccc2)c1 | 31.7% |
| Cc1cccc(C(=O)N2C[C@H]3CC[C@@H]2CN(S(=O)(=O)N(C)C)C3)n1 | 19.9% |
| CC1CCN(c2ccc(C(=O)N3CCCC3c3nncn3C)cn2)CC1 (stereo not given) | 4.75% |
| Cc1ncc(CN2CCOC(CNc3cccnn3)C2)s1 (stereo not given) | 13.2% |
| COCC(=O)N1C[C@H]2CC[C@@]3(N=C(c4ccccc4)NC3=O)[C@H]2C1 | 8.15% |
| COc1cc(CN2CCCC[C@]3(C)NC(=O)CC[C@H]23)ccc1F | 14.2% |
| O=C(O)CC1COCCN1C(=O)C1(c2ccc(Cl)cc2)CCC1 (stereo not given) | 52.2% |
| Cc1nnc([C@H]2C[C@H]3CN(C(=O)Cc4ccc(F)cc4)CC[C@@H]3O2)o1 | 18.5% |
| N#Cc1cccc(CN2C[C@H](OCC3CCOCC3)[C@H]3COC[C@H]32)c1 | 14.8% |
| Cc1noc([C@@]23CCO[C@@H]2CCN(C(=O)c2cc(C)c(C)s2)C3)n1 | 8.14% |
| CN(C(=O)c1cccc(C(=O)NCC(F)(F)F)c1)c1ccccc1 | 3.94% |
| O=S(=O)(NCCSc1nccn1C1CC1)c1ccccc1 | 67.7% |
| O=C(N[C@@H]1CN(c2ncccn2)[C@@H]2CCCO[C@@H]21)c1cscn1 | 13.6% |
| Cc1nonc1CC(=O)N1C[C@@H]2CC[C@H](C1)N(Cc1ccccc1)C2=O | 6.88% |
| Cc1nc(C)n(CC2CCCN2Cc2nc3ccccc3nc2C)n1 (stereo not given) | 13.3% |
| CNC(=O)[C@@H]1C[C@H]2CN(C(=O)c3ccco3)C[C@H]2N1C(C)C | 14.5% |
| CCCOc1cc(C)c2c(c1C)C[C@H]([C@H](C)C(=O)O)CC2 | 2.26% |
| CCc1cc(CN2C[C@H]3CC[C@@H]2CN(C2Cc4ccccc4C2)C3)on1 | 18.8% |
| CC(C)N1[C@H](CN2CCCC2)C[C@@H]2CN(Cc3cnn(C)c3)CC[C@@H]21 | 12.3% |
| Cc1occc1C(=O)N1CCO[C@H]2[C@H](Oc3cccnc3)CC[C@@H]21 | 3.85% |
| O=C(NCC1CCOCC1)[C@@H]1CC[C@@H]2[C@@H](CCN2Cc2ccncc2)O1 | 19.3% |
| Cc1oncc1C(=O)N1CC[C@H]2[C@@H]1CCC(=O)N2CC1CCOCC1 | 13.7% |
| Cc1cccc2nc(C(=O)N3CCCC[C@]4(C)NC(=O)CC[C@H]34)cn12 | 13.5% |
| CCS(=O)(=O)N1C[C@H]2CCC[C@@]2(COc2ccccn2)C1 | 12.9% |
| O=C(c1ccco1)N1C[C@@H]2CN(c3ccccn3)C[C@@H]2C1 | 6.11% |
| O=C1C[C@H]2CC[C@@H](CN1)N2C(=O)CCc1ccc2c(c1)OCO2 | 17% |

| SMILES | inhibition |
| --- | --- |
| Cc1ccc(CN2CCN(CC3CC3)[C@@H]3CS(=O)(=O)C[C@@H]32)cc1C | 15.6% |
| CCOCC(=O)N1CC[C@H]2OCC[C@@]2(COc2ncccc2F)C1 | 6.53% |
| O=C1CC[C@H]2CN(c3ncccc3F)CC[C@H]2N1CCc1ccccc1 | -0.347% |
| CNC(=O)N1C[C@H]2C[C@H](C(=O)NCc3cccnc3)[C@@H](C1)O2 | 9.15% |
| COCCN1C(=O)CC[C@]12CC[C@@H](NCc1nccs1)CC2 | 7.27% |
| Cc1nc([C@@H]2C[C@@H]3CCN(C(=O)Cc4ccsc4)C[C@H]3O2)no1 | 8.15% |
| CCn1cnnc1CCNC(=O)CCNC(=O)c1ccccc1F | 17.3% |
| CNC(=O)[C@@]12CCC3(CCNCC3)[C@@H]1CN(S(C)(=O)=O)C2 | 18.3% |
| O=C(C[C@@H]1COC[C@H]2CN(Cc3ccc(F)cc3)C[C@@H]12)N1CCCC1 | 13% |
| CC(C)NC(=O)[C@H]1C[C@@H]2[C@@H](C1)OCCN2Cc1ccsc1 | 10.1% |
| Cc1nc(C)n(CC2CCCN2Cc2nc(N)c3ccccc3n2)n1 (stereo not given) | 11.2% |
| NCC1CCN(C2CCN(c3ccc(-c4ccco4)cc3)CC2)C1 (stereo not given) | 52.7% |
| CNC(=O)[C@@H]1[C@@H](c2ccccc2)CN2CCN(Cc3ccco3)C[C@H]12 | 0.822% |
| CC(CN1CCCC1=O)NC(=O)c1ccc(-c2ccco2)[nH]c1=O (stereo not given) | 16.8% |
| Cc1ncsc1CCN(C)C(=O)c1ccc(Cn2cnnn2)cc1 | 16.8% |
| CN1CCCC[C@@H]2[C@H]1[C@@H](c1ccccc1)CCN2C(=O)c1ccncc1 | 12.5% |
| Cn1cc(CN2CC[C@H]3O[C@@H](C(=O)NC4CC4)CC[C@H]32)cn1 | 3.76% |
| Cc1noc(C)c1CN1CC[C@H]2OCC[C@@H](C(=O)NCC3CC3)[C@H]2C1 | 14.8% |
| Cc1ccoc1C(=O)N1CC[C@H]2C[C@H](c3nnc(C4CC4)o3)O[C@@H]2C1 | 15.5% |
| O=C(c1ccc[nH]1)N1C[C@H](OCc2cccnc2)[C@H]2COC[C@H]21 | 16.2% |
| Cn1cc(CN2CCO[C@H]3C(Cn4cccn4)CC[C@@H]32)cn1 (stereo not given in full) | 11.4% |
| O=C(NCc1ccco1)[C@H]1CC[C@@H]2[C@@H](CCN2c2ncccn2)O1 | 3.27% |
| CCS(=O)(=O)NC[C@]12COC[C@H]1CN(Cc1ccsc1)C2 | 7.3% |
| CCCC(C)NC(=O)c1ccc(-c2ccco2)[nH]c1=O (stereo not given) | 9.58% |
| COc1cccc(-c2noc3c2CN(c2nc(C)ncc2C)CC3)c1 | 15% |
| O=C([C@@H]1C[C@H]2[C@H](CCN2Cc2nccs2)O1)N1CCOCC1 | 12.4% |
| CN(C)C(=O)N1CCN(c2ccc3ccc(C(=O)NC4CC4)cn23)CC1 | 20.2% |

| SMILES | inhibition |
| --- | --- |
| Cn1cc(C(=O)N[C@@H]2CN(Cc3cccs3)[C@@H]3CCCO[C@@H]32)cn1 | 16.3% |
| NC(=O)c1ccc(OCC(=O)N2CCCC2c2ccc[nH]2)cc1 (stereo not given) | 15.5% |
| CCCSCC(=O)N1C[C@@H]2CC[C@H](C1)N(Cc1ccccn1)C2=O | -1.42% |
| O=C(C[C@@H]1COC[C@H]2CN(Cc3ccc(F)cc3)C[C@@H]12)N1CCCCO1 | 12.9% |
| c1ccc(CN2CC[C@@H]3O[C@@H](COCC4CCOCC4)CC[C@@H]32)nc1 | 10.1% |
| COc1ccc(CN2CCO[C@H]3[C@H](OCCN4CCCC4)CC[C@@H]32)cc1 | 6.3% |
| Cc1nc(C)n(CC2CCCN2Cc2nc(C)c3ccccc3n2)n1 (stereo not given) | 57% |
| COCC(=O)N1C[C@@H]2CCCO[C@@H]2[C@H](N(C)Cc2ccco2)C1 | -6.25% |
| Cc1cc(C)n(-c2nc(NCCCO)c3c4c(sc3n2)CCCC4)n1 | 59.5% |
| CCCN1CCN(Cc2cccc(OC)c2)[C@H]2CS(=O)(=O)C[C@H]21 | 12.4% |
| O=C(c1ccco1)N1C(CN2CCOCC2)[C@]2(O)CC[C@H]1CC2 (stereo not given in full) | 15.1% |
| CNS(=O)(=O)c1ccc(CNC(=O)C2CCCO2)cc1 (stereo not given) | -0.269% |
| CCCN1C[C@H]2CC[C@@H]1CN(c1nnc(C(C)C)s1)C2 | 9.31% |
| CC(=O)N1CC[C@@]2(C(=O)Nc3ccccc3)CCN(S(C)(=O)=O)CC[C@@H]12 | 8.93% |
| O=C([C@@H]1COC[C@H]2CN(C3CCCCC3)C[C@H]21)N1CCOCC1 | 14.6% |
| Cc1cnc(CN2C[C@H]3C[C@H](Oc4ccccc4)C[C@H]3C2)cn1 | 0% |
| Cc1cnn(CCNCc2c(C)nn(C)c2Cl)c1 | 15.4% |
| CCc1[nH]c2c(CNc3cncc(C(=O)N(C)C)n3)cc(C)cc2c1C | 32.3% |
| Cc1ncc(CNc2cnccc2CO)s1 | 11.8% |
| Cc1ccnc(NCCNC(=O)CCNC(=O)c2ccccc2F)c1 | 34.8% |
| Oc1ccc(N(CCc2ccccc2)CCn2cncn2)cc1 | 70% |
| Cc1ccccc1C(=O)NCc1ccc(N2CCNC(=O)C2)cc1 | 14.1% |
| O=C1NC(c2ccccc2)=N[C@@]12CC[C@@H]1CN(S(=O)(=O)C3CC3)C[C@@H]12 | 6.19% |
| O=C(NC1CC1)[C@H]1CC[C@@H]2[C@@H](CCN2Cc2ccsc2)O1 | 6.67% |
